# “And” between values parts separate entries of the source, which are not always exact repeats. Identical values can stand only once.
# Legend:
# Assay type in all cases: functional
# [1] = system: Plasmodium falciparum; test: GSK_TCMDC: Inhibition of Plasmodium falciparum 3D7 in whole red blood cells, using parasite LDH activity as an index of growth. Test compounds present at 2uM
# [2] = system: Plasmodium falciparum; test: GSK_TCMDC: Inhibition of Plasmodium falciparum Dd2 in whole red blood cells, using parasite LDH activity as an index of growth. Test compounds present at 2uM
# [3] = system: HepG2; test: GSK_TCMDC: Percent inhibition of human HepG2 cell line. Test compounds present at 10uM.
SMILES,Inhibition [1],Inhibition [2],Inhibition [3]
O=C(Nc1cccc(CN2CCCN(Cc3cccc(Cl)c3)CC2)c1)c1ccc(-c2ccccc2)cc1.O=C(O)C(F)(F)F,86%,14%,44%
O=C(NCCCCN1CCC2c3cccc(O)c3CCC21)c1ccc(-c2ccccc2)cc1 (configuration not stated),81%,50%,23%
Cc1c(CN2CCCCC2)cccc1OCCCNc1nc(NCCc2ccc(O)cc2)nc(N2CCNCC2)n1.O=C(O)C(F)(F)F,100%,23%,26%
C[C@@H](N/C(=N\c1ccccc1Cl)Nc1ccc(C#N)cc1O)c1ccc(Br)cc1,98%,70%,33%
CN1CCCN(Cc2ccc(-c3cccc(NC(=O)c4cccc(Cl)c4)c3)cc2)CC1.O=C(O)C(F)(F)F,100%,32%,33%
COc1ccc(-c2ccc(NC(=O)c3cccs3)cc2)cc1CN1CCCN(C)CC1.O=C(O)C(F)(F)F,100%,30%,31%
NCCNc1ccc([N+](=O)[O-])cc1C(=O)Nc1cccc(Cl)c1,85%,7%,23%
COc1c(C2=CCN(CCCCNC(=O)c3ccc(-c4ccc(C#N)cc4)cc3)CC2)c(C)cc2c1C(C)(C)CCC2(C)C,92%,88%,18%
Cc1cc(C2CCN(CCCCNC(=O)c3ccc(NC(=O)c4ccc(Cl)cc4)cc3)CC2)c(C)cc1OCc1ccncc1.Cl,100%,92%,33%
Cc1ccc(C)c(NC(=O)CC2C(=O)N(c3ccccc3)C(=S)N2Cc2ccco2)c1 (configuration not stated),100%,99%,9%
CN(CCN(C)CC(O)c1ccc(Cl)c(Cl)c1)CC(O)c1ccc(Cl)c(Cl)c1.Cl (configuration not stated),91%,73%,22%
COc1ccc(C(c2ccc(N(C)C)cc2)c2ccc(N(C)C)cc2)cc1,100%,99%,72%
O=C(NCCCCN1CCC(c2ccc3c(c2OCc2ccccn2)CCCC3)CC1)c1ccc(NC(=O)c2ccc(Cl)cc2)cc1,100%,70%,31%
CCN(CC)CCN(Cc1ccc(-c2ccc(C(F)(F)F)cc2)cc1)C(=O)Cn1cc(CCCc2cccc(F)c2F)c(=O)c2ccccc21.O=C(O)C(O)C(O)C(=O)O,89%,20%,13%
Cc1cccc2nc(-c3cccc(-c4ccc(NC(=O)Nc5ccc6c(c5)OCO6)cc4)c3)[nH]c12,100%,86%,80%
O=C(NCCc1ccccc1F)c1cc(Br)cc(N2CCN(c3ccncc3)CC2)c1.O=C(O)C(F)(F)F,97%,67%,29%
Cc1ccc(O)cc1Nc1ccnc2cc(-c3ccc(CN4CCCCC4)o3)ccc12,100%,99%,16%
CCc1ccc(OCc2ccccc2C(=O)Nc2ccc3nc(C)cc(N)c3c2)cc1.Cl,99%,74%,98%
CC(Nc1ncc(-c2ccsc2)c(-c2nccs2)n1)c1ccc2c(c1)OCCO2 (configuration not stated),81%,66%,14%
Cl.NC(=O)c1cccc(Nc2nccc(Nc3ccc(Oc4ccc5ccccc5c4)cc3)n2)c1,96%,31%,15%

SMILES,Inhibition [1],Inhibition [2],Inhibition [3]
Cc1cccc(C)c1/N=C1\NC(=S)N(c2cccc(Cl)c2)C12CCC(C(C)(C)C)CC2 (configuration not stated),87%,53%,4%
CCC1N=C(N)N=C(N)N1OCc1ccc(Cl)c(Cl)c1 (configuration not stated),93%,90%,54%
Cc1ccccc1C1CCN(C2CCC(NC(=O)/C=C/c3ccccc3C(F)(F)F)CC2)CC1 (configuration not stated),83%,6%,63%
CCOc1ccc(Nc2ccc3nonc3c2S(=O)(=O)Nc2ccc(OCC)cc2)cc1,100%,93%,6%
O=C(NCc1ccccc1)Nc1cccc(-c2cccc(-c3nc4cc(C(F)(F)F)ccc4[nH]3)c2)c1,95%,30%,56%
O=C(Nc1ccc(-c2csc(-c3nc4ccccc4[nH]3)c2)cc1)Nc1ccc(F)c(F)c1F,100%,64%,67%
COc1ccc(NC(=O)Nc2ccc(Nc3nc(C)cc(N(C)C)n3)cc2)cc1,100%,99%,11%
COc1cc2nc(NCCn3nc(C)cc3C)nc(NCCc3ccccc3)c2cc1OC,100%,100%,28%
Cc1cccc2nc(-c3ccc(-c4cccc(CN5CCN(CCN6CCOCC6)CC5)c4)s3)[nH]c12.O=C(O)C(F)(F)F,100%,83%,33%
CN1CCN(Cc2cccc(-c3cc4nccc(Nc5ccc(Oc6ccccc6)cc5)c4cc3Cl)c2)CC1,100%,96%,10%
Nc1n[nH]c(-c2ccccc2Nc2ccnc3cc(-c4nccs4)ccc23)n1,100%,94%,98%
Cc1ccc(C2(CN3CCC(NC(=O)c4n[nH]cc4Cl)CC3)CCCCC2)cc1,97%,96%,0%
Fc1ccc2[nH]c(-c3cccc(-c4cccc(CNCc5ccccc5)c4)c3)nc2c1.O=C(O)C(F)(F)F,100%,52%,24%
Cc1cccc2nc(-c3ccc(-c4cccc(NC(=O)NCc5ccc(F)cc5)c4)cc3)[nH]c12,100%,100%,82%
Cc1ccc2cc(NCCCCCCCCON3C(N)=NC(N)=NC34CCCCC4)ccc2n1,92%,80%,15%
Clc1ccc(CNc2ccnc(NCCc3coc4ccccc34)n2)c(Cl)c1,86%,39%,26%
O=C(c1ccc([N+](=O)[O-])o1)N1CCN(c2nc3c(Cl)cccc3s2)CC1,91%,87%,0%
Fc1ccccc1C=NN=c1cc[nH]c2ccccc12,94%,26%,8%
CCOc1cccc2nc(NCCCNCc3ccc(Cl)c(Cl)c3)cc(NCCCNCc3ccc(Cl)c(Cl)c3)c12,98%,58%,96%
Cl.O=C1CSc2ccc(CNC3CCN(CCc4c(Cl)cnc5ccc(F)cc45)CC3)nc2N1,98%,52%,21%

SMILES,Inhibition [1],Inhibition [2],Inhibition [3]
COc1ccc2ncn(-c3ccc(C(N)=O)c(OCc4ccccc4C(F)(F)F)c3)c2c1,98%,100%,18%
Br.CCCC1N=C(N)N=C(N)N1c1ccc(OC)cc1 (configuration not stated),96%,4%,0%
CN(C)CCn1cc(C(=O)c2cc(Cl)ccc2O)cc1-c1nc2ccccc2c(=O)[nH]1,99%,87%,16%
C=C(C)CSc1nc2c(c(=O)n1Cc1ccco1)C1(CCCCC1)Cc1ccccc1-2,97%,68%,2%
CCc1ccccc1N1CCN(CCCCNC(=O)c2ccc(NC(=O)c3ccc(Cl)cc3)cc2)CC1,96%,4%,21%
O=C(Nc1ccc(Oc2ccccc2)cc1)N[C@H]1CCN(Cc2ccc(OCCCN3CCCCC3)cc2)C1,100%,6%,13%
Cc1cc(NCC2CCN(CC3CCCCC3)C2)nc(Nc2ccc(Br)cc2)n1 (configuration not stated),100%,78%,0%
Cc1cc(N[C@@H](Cc2ccccc2)C(=O)NCc2cccs2)nc(NCC2CCCCC2)n1.O=C(O)C(F)(F)F,100%,92%,0%
O=C(/C=C/c1ccc(Cl)c(Cl)c1)NCCCCCN1CCC(c2c[nH]c3ccccc23)C(O)C1 (configuration not stated),96% and 99%,9% and 0%,34% and 12%
COc1ccc(O)c(C(=O)c2cc(C(=O)NCCc3ccccc3)c(=O)n(CCc3ccccc3)c2)c1,97%,18%,11%
O=C(NCCN1CCCC1)c1ccc(-c2ccc(-c3nc4ccccc4[nH]3)s2)cc1,92%,3%,22%
CCCCCCn1c(Sc2ccc(C#N)c([N+](=O)[O-])c2)nnc1-c1ccc(N(C)C)cc1,92%,25%,0%
O=C(NC1CCN(CCN2CCC(c3cn(CCO)c4ccccc34)CC2)CC1)c1ccc(-c2ccc(C(F)(F)F)cc2)cc1,98%,54%,30%
COC(=O)C(C)NCC(=O)c1ccccc1.Cl (configuration not stated),97%,23%,5%
COc1ccccc1NC(=S)N/N=C/c1ccc(O)cc1O,89%,80%,35%
O=C(Cc1cccc(O)c1)Nc1ccc(-c2cccc(-c3nc4cc(C(F)(F)F)ccc4[nH]3)c2)cc1,86%,1%,14%
CC(C)(CNCc1ccc(Cl)c(Cl)c1)c1nc(-c2ccc(Cl)c(O)c2)c(-c2ccncc2)[nH]1.Cl,100%,97%,43%
O=C(O)C(F)(F)F.O=C1CCCN1CCCNCc1ccc(-c2cccc(-c3nc4cc(C(F)(F)F)ccc4[nH]3)c2)cc1,100%,98%,14%
c1ccc2[nH]c(-c3ccc(-c4ccc(CN5CCN(c6ccncc6)CC5)cc4)s3)nc2c1,100%,100%,25%

# Reference: ChEMBL document CHEMBL1157539, “Thousands of chemical starting points for antimalarial lead identification” (Nature, 2010)
